Pf growth 96h – Primary qHTS for delayed death inhibitors of the malarial parasite plastid, 96 hour incubation; AID 504834, 2011; 6.9% of 320,000 active; Potency, µM (series often up to 28.7 µM), actives largely listed as inhibitors; P. falciparum luciferase reporter growth, 96 h
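Infected RBCs, 2% Hct / 0.05% parasitemia final; luciferase-reporter P. falciparum; cpd 96 h, 37 C, 5% CO2; luciferase detection reagent; luminescence.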
Pf growth 48h – Primary qHTS for delayed death inhibitors of the malarial parasite plastid, 48 hour incubation; P. falciparum luciferase growth in erythrocytes, 48 h; Potency, µM (doses to about 28.7 µM), hits mostly inhibitors; AID 504832, 2011; 5.9% of 310,000 active
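A one-generation exposure of luciferase-tagged malaria parasites in RPMI 1640/Albumax erythrocyte culture, 37 C and 5% CO2. Inhibition is inferred from decreased luminescence after adding detection reagent.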
CHX counter – Cycloheximide Counterscreen for Small Molecule Inhibitors of Shiga Toxin. cell reporter, cycloheximide protein synthesis inhibition counterscreen. max response, %. 12% of 300,000 active; in the data active means max response mostly above about 13%, no sharp cut-off; inactive means mostly below about 14%; further: read at 38.3 µM for the half of the compounds with a filed dose
NS1 function inh – qHTS Assay for Inhibitors of Influenza NS1 Protein Function | Potency, µM (doses to about 46.1 µM) | 0.4% of 270,000 active | AID 2326, 2010; calls by dose curve; further: actives are rising curves; nearly all actives have a fitted effect of over 50% in size
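Compounds were scored for reversing the slow growth caused by influenza A NS1 in S. cerevisiae, measured by optical density at 600 nm. Assay medium contained 2% galactose at pH 6.0; NS1-free yeast of the same strain were the positive control.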
Shiga inhibitor – A qHTS for Small Molecule Inhibitors of Shiga Toxin | Vero cells, Shiga toxin protein synthesis inhibition reporter | inhibition, % at 38.7 µM | 9.2% of 290,000 active | AID 2315, 2010; in the data active means inhibition mostly above about 28%, no sharp cut-off; inactive means mostly below about 43%
Hits are given with their value; 0 = inactive; ? = inconclusive; - = not tested or not shown; [ ] = remark or other dose. Shown are actives, neighbours in structure and some others; about 21% of the full set was active somewhere. Unless noted, the call rests on the fitted dose curve; in most records, active means well fitted inhibition curve with a large enough effect; inconclusive means small, poorly fitted or top-dose-only effect, or another doubt; inactive means no such curve, though single readings can be large or run the other way.

SMILES	Pf growth 96h	Pf growth 48h	CHX counter	NS1 function inh	Shiga inhibitor
Cn1c(N)c(C(=O)N/N=C/c2ccccc2)sc1=S	0	0	0	0	0
O=C(c1cccc(-n2cnnn2)c1)N1CCOCC1	0[5.75 µM]	0	0	0	0
COc1ccc(CCNC(=O)C(=O)NCCC2CCCCN2S(=O)(=O)c2cccs2)cc1 (configuration not stated)	7.38µM	?	-	-	-
Cc1ccccc1CC(=O)N1CCN(C(=O)C2CCCO2)CC1 (configuration not stated)	0	0	0	0	0
CC1(CCc2ccccc2)NC(=O)N(CC(=O)Nc2ccccc2)C1=O (configuration not stated)	0	0	16	?	0
N#Cc1cn(CC(=O)N2CCCC2)c2ccccc12	0	0	0	0	0
COc1ccc(CNCCc2ccccc2F)c(OC)c1C	0	10µM	0	0	0
Fc1ccccc1COc1ccc(Br)cc1CNCc1cccnc1	?	13.1µM	0	0	0
O=C(Nc1c2c(nn1-c1ccc([N+](=O)[O-])cc1)CS(=O)(=O)C2)c1cccs1	5.9µM	?	0	?	0
CCC(CC)C(=O)Nc1cccc(C(=O)Nc2nccs2)c1	?	0	0	0	0
CCCn1nc(C(=O)Nc2nc(-c3ccccn3)cs2)c2ccccc2c1=O	4.1µM	4.1µM	-	-	-
CCOc1cc(OCC)c(C(=O)CCC(=O)O)cc1OCC	2.4µM	?	-	-	-
CCOC(=O)N1CCN(/C=C(\C#N)c2nc3ccccc3s2)CC1	0	0	15.0	0	81.5
COC(=O)C1=C(c2ccc(-c3ccccc3)c(F)c2)C[C@@H]2CC[C@H]1N2C(=O)NCc1cccc2ccccc12	1.04µM	1.17µM	-	-	-
CCOC(=O)CCC(=O)O[C@H]1[C@H](O[C@@H]2[C@@H](C)[C@H](O[C@H]3C[C@@](C)(OC)[C@@H](O)[C@H](C)O3)[C@@H](C)C(=O)O[C@H](CC)[C@@](C)(O)[C@H](O)[C@@H](C)C(=O)[C@H](C)C[C@@]2(C)O)O[C@H](C)C[C@@H]1N(C)C	5.2µM	0	0	0	0
COc1nccc(-c2ccc(F)cc2)c1C#N	0	?	0	-	0
COc1ccc(C(CNC(=O)Cc2c(F)cccc2Cl)N2CCCCC2)cc1 (configuration not stated)	?	0	0	-	0
COc1ccc(Cl)cc1NC(=O)CN1C(=O)NC2(CCCC2)C1=O	0	0	0	0	0
O=S(=O)(c1ccc(-c2csc(Nc3ccc(F)cc3)n2)cc1)N1CCCC1	0	0	0	0	0
O=C(O)c1cc(NC(=O)c2ccc(Cl)c([N+](=O)[O-])c2)cc(C(=O)O)c1	0	0	0	-	0
CCOC(=O)c1ccccc1NC(=O)c1cn(-c2ccc(OC)cc2)c(=O)c2ccccc12	2.94µM	?	0	0	0
Cc1ccc(N2CN=C3SCC(=O)N3C2)cc1C	?	0	22	0	0
COc1ccc(-c2c(-c3cc(OC)cc(OC)c3)n(C)c3ccc(Br)cc23)cc1	0	0	-	-	-
COc1ccc(/C=N/n2cnc3c([nH]c4ccccc43)c2=O)cc1COc1ccccn1	?	0	0	-	0
CCOC(=O)CN1C(=O)S/C(=C/c2ccc(N3CCCCC3)o2)C1=O	0	0	0	0	0
SMILES	Pf growth 96h	Pf growth 48h	CHX counter	NS1 function inh	Shiga inhibitor
Nn1c(SCc2ccccc2)nnc1-c1ccccn1	0	0	30	0	38
CCCNC(=O)N1[C@H]2CC[C@@H]1C(C(=O)OC)=C(c1cccc(Cl)c1)C2	?	0	-	-	-
CCCC1S/C(=N/N=C/c2ccc(C)cc2)N(Cc2ccc(OC)cc2)C1=O (configuration not stated)	10.4µM	4.15µM	0	0	0
CC1CC(C)CN(Cc2nc(N)nc(Nc3ccc4ccccc4c3)n2)C1 (configuration not stated)	-	12µM	0	0	0
COc1ccc(C(=O)NC(=S)NNC(=O)[C@H]2C[C@@H]2c2ccccc2)cc1OC	1.5µM	?	0	0	0
CC(C)Oc1cccc(NC(=O)c2cnccc2C(F)(F)F)c1	0	0	0	0	0
CCOC(=O)Cc1csc(NC(=O)CSc2nnc(C)n2C)n1	10.4µM	0	0	0	0
CS(=O)(=O)c1ccc2nc(NC(=O)CCNC(=O)c3ccc([N+](=O)[O-])cc3)sc2c1	0.74µM	?	-	-	-
CC(=O)c1ccc(C(=O)NC2CC(C)(C)Cc3c2cnn3-c2ccccc2)cc1 (configuration not stated)	?	0	19.3	0	0
Cc1cc(C)c(-c2cc(C(F)(F)F)no2)c(=O)[nH]1	12µM	0	0	0	0
COc1cc([C@@H]2CC=C(C(=O)O)[C@H](c3ccccc3F)N2S(=O)(=O)c2ccc(C)cc2)cc(OC)c1OC	10µM	10µM	-	-	-
Cc1nn2c(N3CCN(C(=O)c4ccco4)CC3)cc(C(C)(C)C)nc2c1-c1ccc(Cl)cc1	?	?	0	0	0
